Here are results for eight compounds from PubChem BioAssay (Tox21).

Assay [1] deals with Nuclear receptor subfamily 1 group I member 3 (Homo sapiens) (UniProt Q14994). As to the kind of experiment: qHTS assay to identify small molecule agonists of the constitutive androstane receptor (CAR) signaling pathway (AID 1224839). Note: nearly all actives have a fitted effect of over 15% in size. Note: potency is the fitted concentration of half-maximal effect. In a few lines:
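A 15-concentration quantitative screen uses HepG2 cells co-transfected stably with human CAR and CYP2B6-2.2kb reporter. Treatment lasts 24 h with 0.75 uM PK11195 final present; ONE-Glo luminescence is the signal.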
A general note: In qHTS, concentration-response curves come from the screen itself.

Assay [2] is described as follows: qHTS assay to identify small molecule antagonists of the estrogen related receptor signaling pathway with the pleiotropic PPARgamma coactivator (PGC) from Tox21 10K library - cell viability counter screen (AID 1224840; active = well fitted cell-killing curve with a large enough effect in the repeat runs, not every such curve was filed as active; note: nearly all actives have a fitted effect of over 40% in size). In a few lines: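 Fluorescence read-out of CellTiter-Fluor viability reagent, added after cells had been exposed to compound in DMSO for 17.5 h at 37 C; 30 min development at 37 C/5% CO2. Cells: PGC/ERR line, 2,000/well.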

The target in assay [3] is Thyrotropin receptor (Homo sapiens) (UniProt P16473). Kind of assay: qHTS assay to identify small molecule agonists of the thyroid stimulating hormone receptor (TSHR) signaling pathway (AID 1224843; calls by dose curve; note: nearly all actives have a fitted effect of over 45% in size). In a few lines:
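HEK293/TSHR, 800 cells/well; cpd 30 min RT; add cAMP-d2 + anti-cAMP-cryptate, 1 h RT; fluorescence read on plate reader. 15-pt titration, n=3.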

A short description of assay [4]: qHTS assay to identify small molecule agonists of the hypoxia (HIF-1) signaling pathway - cell viability counter screen (AID 1224844; calls by dose curve; note: nearly all actives have a fitted effect of over 50% in size). In a few lines: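 CellTiter-Glo luminescence read-out, 30 min RT, taken in the same wells as the beta-lactamase HRE reporter assay; HRE-bla ME-180 cells, 0.5% dialyzed FBS, 17 hr compound treatment at 37C, 5% CO2.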
The nature of assay [5]: qHTS assay to identify small molecule agonists of H2AX (AID 1224845; active = well fitted activation curve with a large enough effect in the signal ratio in the repeat runs, not every such curve was filed as active; the % refers to the signal ratio). In a few lines:
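Wild-type CHO-K1 cells, plated overnight, exposed 3hr at 37C to 15 concentrations (0.76% DMSO final). Lysed, then HTRF anti-pH2AX (S139) cryptate and anti-H2AX-d2 antibodies, 24 hr room temperature; 665/620 nm emission read.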

Assay [6] can be described thus: qHTS assay to identify small molecule agonists of the hypoxia (HIF-1) signaling pathway (AID 1224846; active = well fitted activation curve with a large enough effect in the signal ratio in the repeat runs, not every such curve was filed as active; the % refers to the signal ratio). In a few lines: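 Beta-lactamase FRET read-out (CCF4-AM substrate) from ME-180 cells carrying an HRE-driven bla reporter, after 17 hrs compound exposure at 37C/5% CO2. Cells were seeded at 2,000 per well in 0.5% dialyzed FBS medium and preincubated 5 hrs.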
The nature of assay [7]: qHTS assay to identify small molecule agonists of H2AX - cell viability counter screen (AID 1224847; calls by dose curve; note: top concentration of the series differs between compounds; nearly all actives have a fitted effect of over 30% in size). In a few lines: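 We seed wild-type CHO-K1 cells overnight, treat them for 3 hr at 37C with compounds in 15-concentration series, and quantify remaining viability by CellTiter-Glo luminescence.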
Assay [8] is described as follows: qHTS RealTime-Glo MT Cell Viability Assay in HepG2 cells - 24 hour (AID 1224867). Note: nearly all actives have a fitted effect of over 50% in size. In a few lines: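 Cells + NanoLuc/prosubstrate dispensed (600 cells/well) → 5 h at 37 C/5% CO2 → compounds in DMSO transferred → 40 h incubation at 37 C, luminescence read at 0, 8, 16, 24, 32, 40 h.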
Assay [9] is described as follows: qHTS RealTime-Glo MT Cell Viability Assay in HEK293 cells - 32 hour (AID 1224868). Note: top concentration of the series differs between compounds; nearly all actives have a fitted effect of over 50% in size. In a few lines: (§1)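 Tox21 10K qHTS, HEK293, 600 cells/well, RealTime-Glo reagent co-dispensed with cells; 5 h preincubation, compound by pintool, 37 C, luminescence at 0–40 h.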
Assay [10] is described as follows: A CellTox Green Cytotoxicity Assay to monitor cytotoxicity in HEK293 cells - 0 hour (AID 1224869). Note: nearly all actives have a fitted effect of over 50% in size. Note: potency is the fitted concentration of half-maximal effect. In a few lines:
(§2)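 Read-out: fluorescence of a cell-impermeant cyanine dye staining DNA of dead cells, proportional to cytotoxicity. HEK293, 600 cells/well with reagent, compound (23 nL DMSO) added after 5 h; reads at 0, 8, 16, 24, 32, 40 h.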

Assay [11] in a line: qHTS RealTime-Glo MT Cell Viability Assay in HepG2 cells - 40 hour (AID 1224870). Note: nearly all actives have a fitted effect of over 50% in size. In a few lines:
(§3)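 HepG2 cells (600/well) mixed with RealTime-Glo MT reagent, settled 5 h at 37 C/5% CO2 before compound addition. Nonlytic NanoLuc luminescence from viable-cell prosubstrate reduction read repeatedly during 40 h treatment at 37 C.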

Assay [12] in a line: A CellTox Green Cytotoxicity Assay to monitor cytotoxicity in HEK293 cells - 40 hour (AID 1224871). Note: nearly all actives have a fitted effect of over 45% in size. Note: potency is the fitted concentration of half-maximal effect. In a few lines:
as §2

Assay [13] in a line: qHTS RealTime-Glo MT Cell Viability Assay in HEK293 cells - 16 hour (AID 1224872). In a few lines: as §1
The nature of assay [14]: qHTS RealTime-Glo MT Cell Viability Assay in HepG2 cells - 8 hour (AID 1224873). Note: nearly all actives have a fitted effect of over 55% in size. In a few lines:
as §3

A short description of assay [15]: qHTS RealTime-Glo MT Cell Viability Assay in HEK293 cells - 40 hour (AID 1224874). Note: nearly all actives have a fitted effect of over 50% in size. Conditions: RealTime-Glo luminescence; max response: stronger effect = lower value. Put shortly:
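Luminescence readout at each listed time point; HEK293, 600 cells/well, RealTime-Glo MT reagent added with cells; compounds pinned (23 nL in DMSO) after 5 h at 37 C; continuous culture at 37 C.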

The nature of assay [16]: A CellTox Green Cytotoxicity Assay to monitor cytotoxicity in HEK293 cells - 24 hour (AID 1224875). Note: nearly all actives have a fitted effect of over 45% in size. Note: potency is the fitted concentration of half-maximal effect. In a few lines:
as §2

Assay [17] is described as follows: qHTS assay to identify small molecule antagonists of the estrogen related receptor signaling pathway with the pleiotropic PPARgamma coactivator (PGC) from Tox21 10K library (AID 1224841; call rule not given here). Put shortly:
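Luminescence read-out (One-Glo luciferase reagent, 30 min at room temperature) from PGC/ERR cells exposed to DMSO-dissolved test compounds for 18 h at 37 C; cells, 2,000 per well, had been preincubated 6 h before compound transfer.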

A short description of assay [18]: qHTS assay to identify small molecule agonists of the estrogen related receptor signaling pathway with the pleiotropic PPARgamma coactivator (PGC) from Tox21 10K library (AID 1224842). Note: nearly all actives have a fitted effect of over 15% in size. In a few lines: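 PGC/ERR reporter cell line, 2,000 cells per well, incubated 6 h at 37 C before 23 nL compound in DMSO was added. After 18 h at 37 C, One-Glo luminescence read following 30 min at room temperature.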

The nature of assay [19]: qHTS assay to identify small molecule antagonists of the estrogen related receptor (ERR) signaling pathway from Tox21 library (AID 1224848). Note: nearly all actives have a fitted effect of over 50% in size. Note: potency is the fitted concentration of half-maximal effect. In a few lines:
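Compounds dissolved in DMSO are pin-transferred onto ERR reporter cells (2,000 per well) that have settled for 6 h at 37 C. Plates then incubate 18 h at 37 C before ONE-Glo luciferase reagent and a luminescence read 30 min later.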

The nature of assay [20]: qHTS assay to identify small molecule agonists of the estrogen related receptor (ERR) signaling pathway from Tox21 library (AID 1224849; calls by dose curve; note: nearly all actives have a fitted effect of over 15% in size). Conditions: ERR reporter cell line, ONE-Glo luciferase, 18 h; at 92.4 µM (top of the series) unless noted. In a few lines:
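Luminescence readout (ONE-Glo, 30 min RT) after 18 h compound exposure at 37 C of NTP-supplied ERR reporter cells; cells were plated 6 h before compound addition by pin tool.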

Unmarked numbers belong to inactive results. Inconclusive results are not listed. Activity calls are given as the source filed them. Unless noted, calls come from the whole dose curve; as a rule, active = well fitted curve in the direction sought with a large enough effect in the repeat runs; inconclusive = weak or mixed curves; inactive = no such curve, though single readings can be large; an effect the other way counts as inactive or inconclusive.
% is set by controls: 0 for no effect and ±100 for the full control effect.

Chain of Nuclear receptor subfamily 1 group I member 3 (Homo sapiens) (Q14994 whole entry, looked up): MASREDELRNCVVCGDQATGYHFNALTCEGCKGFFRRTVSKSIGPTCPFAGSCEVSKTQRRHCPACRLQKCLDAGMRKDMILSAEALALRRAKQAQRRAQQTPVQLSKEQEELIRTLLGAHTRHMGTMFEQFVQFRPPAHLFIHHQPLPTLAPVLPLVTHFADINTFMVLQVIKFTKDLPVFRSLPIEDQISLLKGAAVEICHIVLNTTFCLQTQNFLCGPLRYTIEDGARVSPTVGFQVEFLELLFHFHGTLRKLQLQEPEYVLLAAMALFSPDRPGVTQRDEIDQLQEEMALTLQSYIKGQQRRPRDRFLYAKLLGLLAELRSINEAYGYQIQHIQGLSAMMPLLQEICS
Chain of Thyrotropin receptor (Homo sapiens) (P16473 whole entry, looked up): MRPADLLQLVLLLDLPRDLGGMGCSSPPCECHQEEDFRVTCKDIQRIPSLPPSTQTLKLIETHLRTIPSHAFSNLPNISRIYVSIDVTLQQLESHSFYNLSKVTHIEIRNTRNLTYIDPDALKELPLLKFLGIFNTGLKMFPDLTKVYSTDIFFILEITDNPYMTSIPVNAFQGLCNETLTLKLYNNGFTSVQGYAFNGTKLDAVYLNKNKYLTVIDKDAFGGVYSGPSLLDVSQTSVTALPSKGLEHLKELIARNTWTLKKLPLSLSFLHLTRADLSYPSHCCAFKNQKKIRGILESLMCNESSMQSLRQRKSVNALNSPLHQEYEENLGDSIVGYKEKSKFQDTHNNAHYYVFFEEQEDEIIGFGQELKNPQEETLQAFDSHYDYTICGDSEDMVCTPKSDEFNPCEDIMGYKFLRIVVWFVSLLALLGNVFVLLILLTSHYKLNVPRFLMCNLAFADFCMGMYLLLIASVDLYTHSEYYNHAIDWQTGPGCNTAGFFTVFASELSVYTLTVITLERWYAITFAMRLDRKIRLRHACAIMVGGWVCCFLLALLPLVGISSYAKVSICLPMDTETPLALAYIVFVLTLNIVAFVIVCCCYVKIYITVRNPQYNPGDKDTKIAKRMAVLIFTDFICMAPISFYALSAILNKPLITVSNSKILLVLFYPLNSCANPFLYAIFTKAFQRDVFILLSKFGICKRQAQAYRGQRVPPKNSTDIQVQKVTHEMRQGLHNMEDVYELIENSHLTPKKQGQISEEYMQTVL

On to `C/C(CC(C)C)=N\O`, for which the Potency entry in [1], in [9], in [10], in assay [12], in [13] and in assay [16] was “inactive” in each case. Also, the result in [2], in assay [3], in assay [4], in [5], in assay [6] and in [7] was inactive. The outcome in assay [8], in assay [11] and in assay [14] was inactive. Moreover, the max response in assay [15] is -0.628%.

As to `c1ccc(B(c2ccccc2)c2ccccc2)cc1`, the Potency in [1] is 48.5 µM (active). For the same compound, the compound was called inactive in assay [2], in assay [17], in assay [18], in assay [4], in [5] and in assay [6]. For the same compound, the compound was called inactive in assay [8], in assay [11] and in assay [14]. The Potency result in assay [19], in [10] and in [12] was “inactive” in each case.

As for `O=C(O)CCCCCC(=O)O`, the Potency entry in assay [1], in [19], in [9] and in assay [13] was “inactive” in each case. In addition, the compound was called inactive in [2], in assay [17], in [18], in assay [4], in assay [5] and in [6]. Moreover, the compound was classed as inactive in assay [7], in assay [8], in [11] and in assay [14]. Further, in assay [20], the activity change, positive = activation is 1.8%. The Potency in assay [12] is 22 µM (active). In addition, the max response in [15] is 0.774%.

Consider `O=C(CCCCC(=O)Nc1c(I)cc(I)c(C(=O)O)c1I)Nc1c(I)cc(I)c(C(=O)O)c1I`, for which the Potency result in assay [1], in [9], in assay [10], in [12], in [13] and in assay [16] was “inactive” in each case. Moreover, the compound was called inactive in assay [2], in [18], in assay [3], in [4], in [7] and in assay [8]. Further, the compound was called inactive in assay [11] and in assay [14]. For the same compound, in [19], the Potency was 21.1 µM (active). For the same compound, the activity change, positive = activation in assay [20] is -37% [at 42.5 µM]. Also, in [15], the max response is -12.6%.

Regarding `CN(C)CCCCl`, the Potency result in assay [1], in [9], in [10], in assay [12] and in assay [13] was “inactive” each time. Besides, the compound was called inactive in [2], in assay [3], in [4], in [5], in [6] and in [7]. In addition, the outcome in assay [8], in assay [11] and in assay [14] was inactive. In assay [15], the max response was 0.853%.

In the case of `CC1c2ccccc2CN1NC(=O)c1ccc(Cl)c(S(N)(=O)=O)c1` (stereo not drawn), the Potency result in assay [1], in [19], in assay [9], in assay [10], in assay [12] and in [13] was “inactive” each time. In addition, the Potency entry in assay [16] was “inactive”. Moreover, the result in [2], in assay [18], in assay [3], in [4], in assay [5] and in assay [6] was inactive. Besides, the result in assay [7], in [8], in [11] and in assay [14] was inactive. Further, the activity change, positive = activation in assay [20] is 3.24% [at 42.5 µM]. In addition, the max response in assay [15] is -0.0255%.

`CCCc1ccc(O)cc1`: the Potency entry in assay [1], in assay [9], in assay [10], in [12] and in [13] was “inactive” throughout. Besides, the call in assay [2], in assay [3], in assay [4], in [5], in assay [6] and in assay [7] was inactive. Moreover, the result in assay [8], in [11] and in assay [14] was inactive. The max response in assay [15] was 6.55%.

Turning to `CCCCCCCCCOC(=O)CCCCC(=O)OCCCCCCC`, the Potency entry in assay [1], in assay [9] and in [13] was “inactive” each time. Moreover, the call in assay [2], in assay [3], in [4], in [5], in assay [6] and in [7] was inactive. The call in assay [8], in [11] and in assay [14] was inactive. In addition, the figures for the Potency in [10], in assay [12] and in assay [16] were 43.6 µM (active), 24.5 µM (active) and 24.5 µM (active), respectively. Besides, the max response in assay [15] is 0.901%.
